PubChem BioAssay
Several values for one entry are separate records, joined by “and”; a condition that tells them apart may be missing. Identical values can stand only once. Activity calls are given as the source filed them.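 Rule for the calls, unless noted: active = compounds whose cell count with miR-34 switched on is under 0.7 times the count with it off; inactive = the rest.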

Columns and labels:
[1] = compounds altering circadian rhythm period length – cell-based, LOPAC library, luminescence reporter (AID 2774; call rule not given here;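 note: values are relative to mean of DMSO wells on each plate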); conditions: circadian reporter cells, at 7 µM, actives lie on both sides
[2] = tested on: Aerobactin synthetase IucA (Klebsiella pneumoniae); experiment: inhibition of K. pneumoniae IucA enzyme – biochemical, Tocris library, absorbance (AID 1345561; call rule not given here;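 note: 100% = enzyme without compound and 0% = no enzyme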); conditions: purified IucA enzyme assay, absorbance (OD) read-out; stronger effect = lower value;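 tested at 8 µM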
[3] = viability loss with induced miR-34 in A549 – imaging, A549 dox-inducible miR-34, nuclei and caspase counts, primary screen (AID 1347080); conditions: A549 miR-34 inducible, Hoechst nuclei count, 48 h
[4] = compounds altering HSF1 focus formation in cells – imaging, Selleck Cancer Library (AID 1347162; in the data active = plate-normalised HSF1 focus index below about 0.46); conditions: human cells, HSF1 nuclear foci imaging, at 10 µM; SSMD: measured here: HSF1 foci SSMD mean; cell count: measured here: cell number; plate-normalised HSF1 focus index: stronger effect = lower value
[5] = galactose survival enhancers in mitochondrial complex I cybrids – cell-based, galactose medium, ATP luminescence, primary screen (AID 1645843;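 active = z-score of at least 1.8 in each of two replicates, scored against plate mean and spread of sample wells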;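 note: positive z means more ATP and so rescue of galactose-driven cybrid death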); conditions: complex I mutant cybrid cells, 72 h, stronger effect = higher value
[6] = MELAS cybrid and Rieske KO viability enhancers – cell-based, MELAS cybrids, Rieske KO mouse fibroblasts, CellTiter-Glo, primary screen (AID 1508586;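 active = mean z-score across replicates of 1.96 or higher in either the MELAS or the Rieske mutant cell line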;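 note: z relative to plate mean and SD of compound and empty wells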); conditions: low glucose
[7] = P. berghei load reduction in hepatocytes – cell-based, HepG2, luciferase luminescence, HepG2 viability, primary screen (AID 624349; in the data active = parasite load remaining mostly below about 12%, no sharp cut-off; inactive = mostly above about 10%;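 note: 100% = mean of DMSO negative control wells on the same plate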); conditions: P. berghei liver stage in HepG2, luciferase luminescence, concentration not given here; parasite load remaining: stronger effect = lower value; viability: measured here: HepG2 viability without parasites
[8] = stronger effect = lower value, cell number ratio, induced over uninduced
[9] = measured here: relative caspase fold change +Dox/-Dox
[10] = measured here: total cells with miR-34 induction, stronger effect = lower value
[11] = measured here: total cells without miR-34 induction
[12] = MELAS cybrid survival, CellTiter-Glo 48 h, stronger effect = higher value
[13] = Rieske KO mouse fibroblast survival, CellTiter-Glo 72 h

Row | SMILES | period change [1] | remaining activity [2] | fold change [3, 8] | fold change [3, 9] | cell count [3, 10] | cell count [3, 11] | SSMD [4] | cell count [4] | plate-normalised HSF1 focus index [4] | z-score [5] | z-score [6, 12] | z-score [6, 13] | parasite load remaining [7] | viability [7] [%]
1 | CN(C)CCCCSC(=N)N | 0.15 h (inactive) | 110% (inactive) | 0.981 (inactive) | 0.637 | 8600 | 8770 | 1.03 | 6740 | 1.06 (inactive) | 0.38 (inactive) | – | – | – | –
2 | CCCCN1CCC(CCC(=O)c2cc(Cl)c(N)cc2OC)CC1 | – | 95.7% (inactive) | 0.973 (inactive) | 1.12 | 8560 | 8800 | – | – | – | -0.48 (inactive) | – | – | – | –
3 | NC(=O)c1sc(-c2ccsc2)cc1N | – | 88.4% (inactive) | 0.841 (inactive) and 0.869 (inactive) | 0.888 and 1.88 | 8280 and 7870 | 9850 and 9060 | – | – | – | 0.36 (inactive) | -0.221 (inactive) | -0.163 | – | –
4 | CN1C[C@H]2c3ccccc3Oc3ccc(Cl)cc3[C@@H]2C1 (racemic) | – | 109% (inactive) | 0.868 (inactive) | 2.03 | 5560 | 6410 | – | – | – | -0.745 (inactive) | – | – | – | –
5 | CCCCCCCC/C=C\CCCCCCCC(=O)N[C@@H](CO)Cc1ccc(O)cc1 | – | 129% (inactive) | 0.903 (inactive) and 0.933 (inactive) | 1.11 and 0.626 | 5590 and 5540 | 6200 and 5940 | – | – | – | -0.83 (inactive) | – | – | – | –
6 | CNC(CC(=O)O)C(=O)O (stereo not drawn) | – | 97.3% (inactive) | 0.825 (inactive) and 1.05 (inactive) | 1.55 and 0.67 | 8200 and 8440 | 9940 and 8040 | – | – | – | 0.29 (inactive) | -0.165 (inactive) | -0.287 | – | –
7 | Cc1cc(F)c(Nc2ncnc3cc(OCc4ccccc4)ccc23)cc1O | – | 105% (inactive) | 0.94 (inactive) and 0.947 (inactive) | 0.62 and 2.22 | 7080 and 7020 | 7530 and 7420 | – | – | – | 1.85 (inactive) | 0.202 (inactive) | 0.0931 | – | –
8 | Nc1[nH]nc2nnc(-c3c(-c4ccccc4)nn4ccccc34)cc12 | – | 115% (inactive) | 1.01 (inactive) | 3.36 | 6630 | 6550 | 2.88 | 7090 | 1.16 (inactive) | 1.04 (inactive) | – | – | 43.4% (inactive) | 122
